This is an account of results in publication PMC4552634, “A New Set of Chemical Starting Points with Plasmodium falciparum Transmission-Blocking Potential for Antimalarial Drug Discovery” (PLoS ONE, 2015).

The campaign covered roughly 13,000 compounds. About 3,200 (25%) showed an effect of 50% or more. The list shows a part of the results.

The test relates to P. falciparum stage V gametocytes. On the set-up: BacTiter-Glo ATP luminescence viability of purified stage V gametocytes in 384-well plates, per cent inhibition versus DMSO. To be noted: 48 h, 5 µM; inhibitor.
As a reminder, the % Inhibition is the relative decrease from the control value, in per cent. On to `N#Cc1cccc(NC(=O)NC2CCN(CCCCCNC(=O)C3CC3c3ccc(Cl)c(Cl)c3)CC2)c1` (stereo not drawn) [TCMDC-136250], for which the “% Inhibition” value is listed as 5.084%. As for `O=S(=O)(Nc1cccc(CCN2CCC(N3CCCCC3)CC2)c1)c1ccc2c(c1)OCCO2` [TCMDC-134067], the “% Inhibition” value is recorded as 55.86%. For `COc1ccccc1CN1CCC(NC(=O)c2ccc(-c3ccc(N(C)C)cc3)s2)CC1` [TCMDC-134357] the value was 85.69%; for `Cc1cn(CC(=O)Nc2cccc(-c3cccc(-c4nc5c(C)cccc5[nH]4)c3)c2)c(=O)[nH]c1=O` [TCMDC-137037], -3.611%. For `CS(=O)(=O)c1ccc(CNCc2ccc(-c3cccc(-c4nc5ccc(C(F)(F)F)cc5[nH]4)c3)cc2)cc1` [TCMDC-132897] the value was 17.9%; for `O=C(Nc1ccc(Cl)cc1)NC1CCN(CCCCCNC(=O)C2CC2c2ccc(Cl)c(Cl)c2)CC1` (stereo not drawn) [TCMDC-136251], -16.96%; for `Clc1ccc(OCc2ccccc2)c(Cc2ccc(-c3nc4ccncc4[nH]3)o2)c1` [TCMDC-136651], 10.18%. As for `CC(C)NCc1cccc(-c2cccc(-c3nc4ccc(F)cc4[nH]3)c2)c1` [TCMDC-132747], the “% Inhibition” value is recorded as -26.37%. Turning to `CC1(C)C2C=C(CN3CCC(NC(=O)Nc4ccc(Cl)c(Cl)c4)CC3)C1CC2` (stereo not drawn) [TCMDC-135871], the “% Inhibition” value is on record as 38.53%. For `O=C(NC1CCN(Cc2ccccc2O)C1)c1ccc(Cl)c(Cl)c1` (stereo not drawn) [TCMDC-141737] the value was 3.103%; for `COc1ccc(-c2cc(-c3nc4ccc(C(=O)N5CCOCC5)cc4[nH]3)c(=O)n(C)c2)cc1OC` [TCMDC-135055], 52.78%; for `Cc1cccc2nc(-c3ccc(-c4ccc(CNCCNC(=O)c5ccnn5C)cc4)cc3)[nH]c12.O=C(O)C(F)(F)F` [TCMDC-133017], 85.49%. Take `Oc1ccc2nc(NCCCc3ccccc3)nc(NCCCc3ccccc3)c2c1` [TCMDC-138382]: the “% Inhibition” value stood at 90.22%. Consider `CC1(C)N=C(N)N=C(N)N1OCc1cc(Cl)c(Cl)cc1CON1C(N)=NC(N)=NC1(C)C` [TCMDC-131611], for which the “% Inhibition” value is -27.6%. With `Clc1ccc(Nc2nc(Nc3ccc(Cl)c(Cl)c3)nc(Sc3nc4ccccc4[nH]3)n2)cc1Cl` [TCMDC-124069], the “% Inhibition” value is -24.51%. As to `Cc1cccc2[nH]c(-c3ccc(-c4ccc(NC(=O)C(=O)c5cccn5C)cc4)cc3)nc12` [TCMDC-136908], the “% Inhibition” value turned out to be 78.98%. For `CC(=O)c1cccc(NC(=O)C2c3ccccc3C(=O)N(CC(C)C)C2c2cccs2)c1` (stereo not drawn) [TCMDC-124756] the value was 54.72%. For `Cc1cc(N[C@@H](Cc2ccccc2)C(=O)NCCCOC(C)C)nc(NCC2CCCCC2)n1` [TCMDC-134931] the value was 30.55%; for `CCN(CC)CCCC(C)Nc1c2ccccc2nc2c1ccc1ccccc12` (stereo not drawn) [TCMDC-137517], 51.71%. For `COc1ccc(OC)c2c1CCN(C)C2Cc1cccc2ccccc12` (stereo not drawn) [TCMDC-137509] the value was 12.85%; for `COc1ccc2nccc([C@@H](O)CN3CCC(NC(=O)Cc4ccc(Br)c5ccccc45)CC3)c2c1` [TCMDC-141168], -21.28%. As for `O=C(Nc1cc(Cl)ccc1O)c1ccc(Oc2ccc(C(=O)Nc3cc(Cl)ccc3O)cc2)cc1` [TCMDC-124084], the “% Inhibition” value was -31.23%. For the molecule `CCCc1cc(O)c2c3c(c(=O)oc2c1)CN(C)CC3` [TCMDC-124226], the “% Inhibition” value is reported as -5.24%.

Consider `CC(C)(C)OC(=O)NCc1ccc(Nc2nnc(-c3cccc(C(=O)NCCC(c4ccccc4)c4ccccc4)c3)o2)cc1` [TCMDC-134989], for which the “% Inhibition” value amounted to 99.36%. For `COc1ccc(CNC2CCN(C)CC2)cc1-c1ccc(S(=O)(=O)NCc2ccccc2)c(F)c1` [TCMDC-132262] the value was 59.53%; for `CC1(C)CC(=O)c2c(O)cc(OCc3ccncc3)cc2O1` [TCMDC-131348], -21.15%; for `CC1(C)[C@H]2CC[C@@H](CNc3nc(NCCc4cnc[nH]4)nc(Nc4ccc5c(c4)OCO5)n3)[C@@H]1C2` [TCMDC-139738], -17.51%.

In the case of `COc1ccc(-c2cnc3[nH]cc(-c4ccc(C(=O)O)cc4)c3c2)cn1` [TCMDC-136213], the “% Inhibition” value was 14.9%. `COc1ccc(NC(=O)NC2CCN(CCCOc3ccnc4cc(Cl)ccc34)C2)cc1OC` (stereo not drawn) [TCMDC-136148]: the “% Inhibition” value is on record as -28.4%.

`CC(C)(C)c1ccc(NC(=O)c2ccc(CN3CCCN(Cc4ccsc4)CC3)cc2)cc1` [TCMDC-136445]: the “% Inhibition” value was -5.74%.

`CCCCCCN1CCCN(Cc2ccc(C(=O)Nc3ccc(F)c(F)c3)cc2)CC1` [TCMDC-136392]: the “% Inhibition” value is recorded as -27.76%.

As to `COc1ccc(CNCc2ccc(-c3cccc(-c4nc5ccc(C(F)(F)F)cc5[nH]4)c3)cc2)cc1` [TCMDC-132731], the “% Inhibition” value is on record as -22.42%. In the case of `CCCCCC(C)(C)NC[C@@H](O)[C@H](Cc1ccccc1)NC(=O)c1cc(NCC)cc(N2CCCC2=O)c1` [TCMDC-138912], the “% Inhibition” value is given as 10.89%.

With `N#Cc1cccc(NC(=O)NC2CCN(CCCCCNC(=O)/C=C/c3ccc(Cl)c(Cl)c3)CC2)c1` [TCMDC-135706], the “% Inhibition” value is listed as -58.78%. In the case of `O=C(NC1CCN(c2ccnc3cc(Cl)ccc23)C1)c1cccc(F)c1` (stereo not drawn) [TCMDC-133656], the “% Inhibition” value was 0.5042%. `O=C(/C=C/c1ccccc1F)NC1CCC(CCN2CCc3ccc(-c4cccnc4)cc3CC2)CC1` (stereo not drawn) [TCMDC-140229]: the “% Inhibition” value came to -63.4%. `Cc1cnc(C(=O)Nc2ccc(-c3cccc(-c4nc5ccccc5[nH]4)c3)cc2)cn1` [TCMDC-137026]: the “% Inhibition” value is reported as -17.4%. As to `CC[C@H](C)CNC(=O)c1ccnc(-c2ccc(CNCCCc3ccccc3)cc2)c1` [TCMDC-134251], the “% Inhibition” value worked out at 81.79%.

Turning to `Cc1cc(Cl)ccc1NC(=O)NCCCCCN1CCC(c2c[nH]c3ccccc23)CC1` [TCMDC-139168], the “% Inhibition” value is on record as -22.23%. As to `Cc1cccc(OCC2CCN(c3ncc(C(=O)NC4CC4)cc3Cl)CC2)c1` [TCMDC-134058], the “% Inhibition” value is given as 0.6256%. As to `COc1ccc(CNC2Cc3ccccc3C2)cc1-c1cccc(S(=O)(=O)NCCN2CCCC2)c1` [TCMDC-132269], the “% Inhibition” value is listed as 112.5%. As for `O=C(Cc1ccc(NC(=O)c2ccc(O)c(-c3ccc(Cl)c(Cl)c3)c2)cc1)NCc1cccc(C(F)(F)F)c1` [TCMDC-140835], the “% Inhibition” value came to -7.918%. For `O=C(NCC1CCC(CNCCCc2ccccc2)CC1)Nc1ccc(Cl)c(Cl)c1` (stereo not drawn) [TCMDC-140705] the value was -6.849%; for `CC1(C)C(=O)Nc2ccccc2N1C(=O)CN1CCN(c2ccccc2O)CC1` [TCMDC-124856], -25.41%. For `O=C(NC1CCCCCC1)[C@@H]1CCCN1C(=O)c1ccc(O)c(-c2ccc(Cl)c(Cl)c2)c1` [TCMDC-140843] the value was 28.6%; for `NC1=NC2(CCCCC2)N(OCCCOc2cccc3ccccc23)C(N)=N1` [TCMDC-131649], 49.63%. For `CCCCCCCc1c(C)[nH]c2cc(OC)ccc2c1=O` [TCMDC-137173] the value was 75.71%. In the case of `COc1cc(F)c2ncc(F)c([C@@H](O)CN3CCC(NCc4cc5c(cn4)OCCO5)CC3)c2c1` [TCMDC-135378], the “% Inhibition” value is -21.41%.

In the case of `O=C(c1ccc(-c2cnc3[nH]cc(-c4ccc(C(=O)N5CCOCC5)cc4)c3c2)cc1)N1CCOCC1` [TCMDC-132781], the “% Inhibition” value is -2.017%. Consider `c1ccc(-c2cc(NCCCCNc3cc(-c4ccccc4)nc4ccccc34)c3ccccc3n2)cc1` [TCMDC-137738], for which the “% Inhibition” value was 98.03%. For `COc1ccc(NC(=O)Nc2ccc(C)c(-c3ccc(C(=O)NCCN4CCCC4)cc3)c2)cc1` [TCMDC-134196] the value was -27.29%.

On to `NC(=NCc1ccc(O)cc1)Nc1nc(-c2ccc(OCCCn3ccnc3)cc2)cs1` [TCMDC-138936], for which the “% Inhibition” value is listed as -10.17%. Turning to `COc1coc(C(=O)NC2CCN(CC3(c4ccc(Cl)cc4)CCC3)CC2)c1OC` [TCMDC-124835], the “% Inhibition” value is on record as 70.44%. For `N#Cc1cccc(NC(=O)C2=C(CCc3ccc4c(c3)OCO4)NC(=O)NC2c2cccc(C#N)c2)c1` (stereo not drawn) [TCMDC-136054] the value was 65.54%. For the molecule `CN1CCC(Oc2ccc(NC(=O)c3ccc4c(=O)n(Cc5ccccc5)cnc4c3)cc2Cl)CC1` [TCMDC-132373], the “% Inhibition” value was -13.59%. `CC(C)Cn1cc2c(ccc3nc(N)nc(N)c32)n1` [TCMDC-137969]: the “% Inhibition” value was -46.77%. For `Cc1cccc2[nH]c(-c3cccc(-c4ccc(NC(=O)CS(C)(=O)=O)cc4)c3)nc12` [TCMDC-136851] the value was -1.399%. Take `CC(=O)Nc1ccc(C(=O)NC2CCN(c3ccnc4cc(Cl)ccc34)C2)cc1` (stereo not drawn) [TCMDC-133650]: the “% Inhibition” value was -2.707%. For `COc1ccc2nccc([C@@H](O)CN3CCC(NCc4ccc5c(c4)NC(=O)C(C)(C)O5)CC3)c2c1` [TCMDC-141097] the value was 21.74%. For `FC(F)(F)c1ccc2[nH]c(-c3cccc(-c4ccc(CNCCN5CCNCC5)cc4)c3)nc2c1` [TCMDC-132872] the value was 109.9%; for `O=C(NCC1CCN(CCN2CCc3ccc4c(c3C2)OCO4)CC1)c1ccc(-c2ccc(C(F)(F)F)cc2)cc1` [TCMDC-138834], -19.42%. For `CCNCc1ccc(-c2cccc(-c3nc4ccccc4[nH]3)c2)cc1` [TCMDC-132568] the value was 85.38%. For `O=C(Nc1ccc(Br)cc1)Nc1ccc(Cn2ncc(N3CCCNCC3)c(Cl)c2=O)cc1` [TCMDC-133329], the “% Inhibition” value is given as -9.301%. `CC=CCON1C(N)=NC(N)=NC1(C)C` [TCMDC-131381]: the “% Inhibition” value is on record as 17.92%. For `O=C1OC2(CCN(C(=O)c3ccc(-n4cnnn4)cc3)CC2)CN1Cc1ccc(Cl)c(Cl)c1` [TCMDC-136544] the value was 34.85%. Consider `COc1ccc(C(=O)Nc2ccc(Nc3nc(C)cc(N(C)C)n3)cc2)c(OC)c1` [TCMDC-124727], for which the “% Inhibition” value stood at 63.21%. For `COc1ccc(/N=[N+](\[O-])c2ccccc2/[N+]([O-])=N/c2ccc(OC)cc2)cc1` [TCMDC-131243] the value was -4.101%; for `Cc1noc(C)c1-c1cccc(CNCc2cccc(-c3cccc(-c4nc5cc(C(F)(F)F)ccc5[nH]4)c3)c2)c1.O=C(O)C(F)(F)F` [TCMDC-133053], -28.51%; for `Cc1cnc(CCNC(=O)c2cc(-c3ccc(Cl)cc3)cs2)[nH]1` [TCMDC-133804], 0.312%.
